# Laboratory results as given in PubChem BioAssay (EPA / NIEHS).
# Records with an inconclusive call do not appear. Calls of active or inactive are those of the source. Rule for the calls: active = hit-call score of the fitted dose curve at least 0.9, where 1 is the maximum; inconclusive = response in the unintended direction; inactive = score below 0.9.
# Experiments:
# [1] = Tanguay_ZF_120hpf_ActivityScore_legacy: (Legacy) Oregon State University Tanguay Lab 120 Hour Post-fertilization zebrafish Assay Score for Activity (AID 2283742)
# Method in brief: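 In this whole-embryo screen, dechorionated zebrafish were exposed from 6 hpf until 120 hpf at 28C under a 0.64% DMSO vehicle. Developmental malformations and death were recorded by brightfield microscopy as binary endpoints.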
# [2] = STM_H9_NormalizedViability: Cytotoxicity Assessment at 120 hours in the Stemina devTOX quickPredict H9 human embryonic stem cell (hESC)-based Assay (AID 2283784)
# Method in brief: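 Here, H9 cells received test compound with daily medium renewal. Each plate included methotrexate references (1uM, 5 nM), 0.1% DMSO and media blanks; CellTiter-Fluor RFU was normalized to DMSO.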
# [3] = target: zebrafish Estrogen Receptor (ESR1), esr1 (gene 259252) (UniProt P57717); experiment: ATG_zfER1_XSP1: Attagene TRANS-FACTORIAL Multi-Species (XSP1) HepG2 Assay for zebrafish Estrogen Receptor (ESR1) (AID 2283772)
# Method in brief: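 Transfect HepG2 with GAL4-UAS multi-reporter constructs; treat 24 h (medium carries 3 nM 6-alpha-fluorotestosterone); extract RNA, reverse-transcribe, PCR-amplify, FAM-label, digest with HpaI; resolve by capillary electrophoresis and compare against DMSO baseline.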
# [4] = tested on: zebrafish Estrogen Receptor (ESR2B), gene 317733; experiment: ATG_zfER2b_XSP1: Attagene TRANS-FACTORIAL Multi-Species (XSP1) HepG2 Assay for zebrafish Estrogen Receptor (ESR2B) (AID 2283773)
# Method in brief: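 Human hepatoma HepG2, transiently transfected with multi-reporter units; exogenous zebrafish ESR2B-Gal4 activity measured. Exposure 24 h alongside 3 nM 6-alpha-fluorotestosterone to partly stimulate AR.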
# [5] = tested on: frog Estrogen Receptor (ESR2), gene 100174814; experiment: ATG_frER2_XSP1: Attagene TRANS-FACTORIAL Multi-Species (XSP1) HepG2 Assay for frog Estrogen Receptor (ESR2) (AID 2283774)
# Method in brief: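 Multiplexed TRANS-format reporter assay in human hepatoma HepG2: chimeric nuclear receptor-Gal4 activity reported as mRNA induction at 24 h, detected by fluorescent RT-PCR products on capillary electrophoresis and fitted upward from DMSO baseline.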
# [6] = tested on: frog Estrogen Receptor (ESR1), gene 398734; experiment: ATG_frER1_XSP1: Attagene TRANS-FACTORIAL Multi-Species (XSP1) HepG2 Assay for frog Estrogen Receptor (ESR1) (AID 2283777)
# Method in brief: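 After transient transfection and 24 h compound treatment, total RNA from HepG2 cells was reverse-transcribed, amplified, FAM-labeled and resolved by capillary electrophoresis. Signal increases were fitted against DMSO controls.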
# [7] = tested on: zebrafish Estrogen Receptor (ESR2A), gene 317734; experiment: ATG_zfER2a_XSP1: Attagene TRANS-FACTORIAL Multi-Species (XSP1) HepG2 Assay for zebrafish Estrogen Receptor (ESR2A) (AID 2283778)
# Method in brief: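 Gain-of-signal reporter transcription readout from GAL4-UAS units in transiently transfected HepG2 cells, 24 h exposure, 3 nM 6-alpha-fluorotestosterone co-present. Detection by RT-PCR with capillary electrophoresis fluorescence.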
# [8] = target: chicken Estrogen Receptor (ESR1), ESR1 (gene 396099) (UniProt P06212); experiment: ATG_chERa_XSP1: Attagene TRANS-FACTORIAL Multi-Species (XSP1) HepG2 Assay for chicken Estrogen Receptor (ESR1) (AID 2283779)
# Method in brief: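 Gain-of-signal reporter transcription, relative to DMSO, was scored in transiently transfected HepG2 cells after a 24 h dose. Fluorescence intensity of amplified, digested reporter cDNA fragments served as the endpoint.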
# [9] = tested on: turtle Estrogen Receptor (ESR1), gene 101933533; experiment: ATG_trERa_XSP1: Attagene TRANS-FACTORIAL Multi-Species (XSP1) HepG2 Assay for turtle Estrogen Receptor (ESR1) (AID 2283781)
# Method in brief: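 Cell-based chimeric NR-Gal4 transactivation; HepG2; 24 h dosing; mRNA reporter detected by RT-PCR and capillary electrophoresis fluorescence.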
# [10] = tested on: turtle Androgen Receptor (AR), gene 101947425; experiment: ATG_trAR_XSP1: Attagene TRANS-FACTORIAL Multi-Species (XSP1) HepG2 Assay for turtle Androgen Receptor (AR) (AID 2283786)
# Method in brief: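 Partial androgen stimulation is provided by 3 nM 6-alpha-fluorotestosterone in a multi-species trans-factorial panel expressing a turtle AR–GAL4 fusion in HepG2. After 24 h, reporter mRNA is measured by RT-PCR and capillary electrophoresis and fitted upward against DMSO.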
# [11] = target: Estrogen receptor beta (Homo sapiens) (UniProt Q92731); experiment: ATG_hERb_XSP1: Attagene TRANS-FACTORIAL Multi-Species (XSP1) HepG2 Assay for human Estrogen Receptor (ESR2) (AID 2283788)
# Method in brief: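 Multiplexed trans-activation in transfected HepG2: ERβ-Gal4 reporter transcripts after 24 h treatment, detected by RT-PCR plus capillary electrophoresis.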
# [12] = ATG_M_06_XSP1: Attagene TRANS-FACTORIAL Multi-Species (XSP1) HepG2 Assay for M06 Transcription Factor (Internal Marker) (AID 2283790)
# Method in brief: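 This background-control readout tracks M06 reporter mRNA, measured by RT-PCR and capillary electrophoresis. HepG2 cells transiently carrying the GAL4-UAS reporter panel were dosed for 24 h with 3 nM 6-alpha-fluorotestosterone added for partial AR stimulation; increases were scored relative to DMSO.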
# AR (gene 367) [13] = target: AR (gene 367) (UniProt P10275); experiment: ACEA_AR_agonist_80hr: ACEA Biosciences xCELLigence Real-Time Cell Analysis on Androgen Receptor Agonism for Proliferation (AID 2283783);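 note: hits increase impedance growth signal above DMSO baseline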
# Method in brief: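 Real-time cell-growth kinetics were recorded by electrode impedance in 22Rv1 cells exposed to test chemicals up to 100 uM final; the 80 h timepoint served as the readout, fitted upward relative to DMSO controls, in biological duplicate.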
# [14] = ACEA_AR_agonist_AUC_viability: ACEA Biosciences xCELLigence Real-Time Cell Analysis on Androgen Receptor Agonism for Viability (AID 2283775);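 for AC50: viability read 80 hours after compound addition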
# Method in brief: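 Viability endpoint from xCELLigence impedance in 22Rv1 prostate cells at 80 h. Eight-point series, 100 uM maximum final.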
# [15] = ACEA_AR_antagonist_AUC_viability: ACEA Biosciences xCELLigence Real-Time Cell Analysis on Androgen Receptor Antagonism for Viability (AID 2283776);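 note: area under impedance growth curve at 80 h after dosing as viability; hits lower the growth signal relative to DMSO meaning cytotoxicity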
# Method in brief: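 22Rv1 human prostate cancer cells were seeded on electrode plates, monitored overnight, then exposed to eight 1:4 dilutions from 100 uM final. Impedance-based growth kinetics at 80 h gave an AUC viability endpoint normalized to DMSO.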
# [16] = ACEA_ER_AUC_viability: ACEA Biosciences xCELLigence Real-Time Cell Analysis on Estrogen Receptor Agonism for Viability (AID 2283782);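 note: hit means loss of impedance signal meaning reduced cell growth or viability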
# Method in brief: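 Continuous-exposure impedance cell analysis uses T-47D cells in charcoal-stripped serum, eight 1:4 dilutions topping at 100 uM final, biological duplicate. Area under the growth curve at 80 h is fitted against DMSO baseline.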
# [17] = target: Luciferin 4-monooxygenase (Photinus pyralis) (UniProt P08659); experiment: CCTE_Simmons_QuantiLum_inhib_2: CCTE's Firefly Luciferase Inhibition Assay, Simmons Lab (AID 2283767);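 for AC50: potency for inhibitors that lower luciferase luminescence relative to DMSO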
# Method in brief: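 Eight-point titrations of each chemical, 5 nM–87.5 uM final in 0.5% DMSO, were run in three biological replicates against recombinant luciferase for 30 min at 37C. Bioluminescence signal loss, read on reagent injection, gave the inhibition endpoint.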
# AR (gene 367) [18] = target: AR (gene 367) (UniProt P10275); experiment: ACEA_AR_antagonist_80hr: ACEA Biosciences xCELLigence Real-Time Cell Analysis on Androgen Receptor Antagonism for Proliferation (AID 2283787);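 note: hits lower the impedance growth signal relative to DMSO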
# Method in brief: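 Using 22Rv1 cells held in assay medium, we dosed compounds (100 uM maximum final, 1:4 serial, eight points, 0.5% DMSO at top) and recorded cell-electrode impedance; the 80 hr timepoint was analyzed against DMSO.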
# Chain of AR (gene 367) (P10275 whole entry, looked up): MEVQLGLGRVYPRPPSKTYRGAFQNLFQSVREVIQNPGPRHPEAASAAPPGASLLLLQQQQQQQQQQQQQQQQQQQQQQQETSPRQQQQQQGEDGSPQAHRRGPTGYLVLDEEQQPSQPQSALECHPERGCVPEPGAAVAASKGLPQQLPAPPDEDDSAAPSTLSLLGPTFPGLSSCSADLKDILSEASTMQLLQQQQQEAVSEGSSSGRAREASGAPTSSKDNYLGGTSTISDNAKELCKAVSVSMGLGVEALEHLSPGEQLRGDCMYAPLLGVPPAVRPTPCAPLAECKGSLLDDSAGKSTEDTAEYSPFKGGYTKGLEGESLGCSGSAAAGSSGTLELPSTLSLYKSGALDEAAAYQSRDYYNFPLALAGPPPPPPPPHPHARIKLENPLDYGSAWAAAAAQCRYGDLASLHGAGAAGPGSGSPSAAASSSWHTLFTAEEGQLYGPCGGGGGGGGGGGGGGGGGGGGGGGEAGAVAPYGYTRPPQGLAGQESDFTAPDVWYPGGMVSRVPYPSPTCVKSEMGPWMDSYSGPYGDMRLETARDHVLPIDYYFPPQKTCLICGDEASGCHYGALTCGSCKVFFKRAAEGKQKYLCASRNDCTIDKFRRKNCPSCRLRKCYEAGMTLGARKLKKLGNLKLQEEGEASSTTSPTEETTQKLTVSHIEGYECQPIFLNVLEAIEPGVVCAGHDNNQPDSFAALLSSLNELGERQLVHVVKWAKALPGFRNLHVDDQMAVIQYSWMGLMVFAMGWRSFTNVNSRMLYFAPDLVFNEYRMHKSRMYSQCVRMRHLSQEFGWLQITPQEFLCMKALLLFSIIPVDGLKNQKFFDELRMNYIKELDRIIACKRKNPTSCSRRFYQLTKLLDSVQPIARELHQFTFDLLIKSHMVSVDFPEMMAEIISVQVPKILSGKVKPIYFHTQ
# Chain of Luciferin 4-monooxygenase (Photinus pyralis) (P08659 whole entry, looked up): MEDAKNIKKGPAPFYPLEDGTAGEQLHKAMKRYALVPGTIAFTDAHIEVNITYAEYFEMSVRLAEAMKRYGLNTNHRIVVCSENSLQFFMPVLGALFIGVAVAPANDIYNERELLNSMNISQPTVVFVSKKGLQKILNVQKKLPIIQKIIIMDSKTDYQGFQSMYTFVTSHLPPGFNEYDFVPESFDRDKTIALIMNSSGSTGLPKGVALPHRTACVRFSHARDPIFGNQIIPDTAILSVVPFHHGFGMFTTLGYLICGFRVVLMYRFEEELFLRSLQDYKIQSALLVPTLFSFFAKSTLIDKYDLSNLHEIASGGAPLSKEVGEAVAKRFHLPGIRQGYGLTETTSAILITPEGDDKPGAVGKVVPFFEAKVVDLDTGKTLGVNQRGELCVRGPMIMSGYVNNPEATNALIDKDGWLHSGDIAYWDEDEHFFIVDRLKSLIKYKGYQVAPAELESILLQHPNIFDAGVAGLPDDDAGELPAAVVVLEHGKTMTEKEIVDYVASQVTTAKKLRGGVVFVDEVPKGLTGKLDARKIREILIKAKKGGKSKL
# Chain of Estrogen receptor beta (Homo sapiens) (Q92731 whole entry, looked up, the tested form may be a part): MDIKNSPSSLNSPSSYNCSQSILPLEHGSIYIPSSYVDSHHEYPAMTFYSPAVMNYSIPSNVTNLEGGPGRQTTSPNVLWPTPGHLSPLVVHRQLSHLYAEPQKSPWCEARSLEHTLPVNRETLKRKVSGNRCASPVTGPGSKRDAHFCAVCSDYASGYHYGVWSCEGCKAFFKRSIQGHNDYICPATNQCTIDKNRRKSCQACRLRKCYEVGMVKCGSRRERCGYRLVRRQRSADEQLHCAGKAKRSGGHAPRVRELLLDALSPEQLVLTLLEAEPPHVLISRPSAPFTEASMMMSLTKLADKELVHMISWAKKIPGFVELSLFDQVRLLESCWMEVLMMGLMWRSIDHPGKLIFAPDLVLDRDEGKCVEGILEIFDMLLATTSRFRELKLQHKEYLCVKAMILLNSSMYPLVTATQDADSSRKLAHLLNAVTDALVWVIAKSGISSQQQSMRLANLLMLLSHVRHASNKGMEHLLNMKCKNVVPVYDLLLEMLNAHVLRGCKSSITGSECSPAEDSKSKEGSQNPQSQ
# Chain of chicken Estrogen Receptor (ESR1), ESR1 (gene 396099) (P06212 whole entry, looked up, the tested form may be a part): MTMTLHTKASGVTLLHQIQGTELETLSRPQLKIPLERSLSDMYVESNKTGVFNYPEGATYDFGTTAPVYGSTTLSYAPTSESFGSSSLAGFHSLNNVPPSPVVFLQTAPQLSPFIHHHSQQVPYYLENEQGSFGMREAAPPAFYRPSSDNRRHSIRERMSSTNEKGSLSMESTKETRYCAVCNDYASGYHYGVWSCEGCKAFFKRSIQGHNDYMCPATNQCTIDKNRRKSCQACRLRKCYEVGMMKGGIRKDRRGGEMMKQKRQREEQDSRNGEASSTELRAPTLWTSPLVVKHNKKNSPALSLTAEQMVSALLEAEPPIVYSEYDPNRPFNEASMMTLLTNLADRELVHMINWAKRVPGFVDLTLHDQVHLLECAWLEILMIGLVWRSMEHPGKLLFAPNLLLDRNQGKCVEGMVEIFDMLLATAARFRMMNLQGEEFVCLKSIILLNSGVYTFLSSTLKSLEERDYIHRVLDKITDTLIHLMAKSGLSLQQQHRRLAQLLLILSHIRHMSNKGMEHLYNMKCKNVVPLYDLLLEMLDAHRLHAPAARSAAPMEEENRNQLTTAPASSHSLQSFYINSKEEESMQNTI
# Chain of zebrafish Estrogen Receptor (ESR1), esr1 (gene 259252) (P57717 whole entry, looked up, the tested form may be a part): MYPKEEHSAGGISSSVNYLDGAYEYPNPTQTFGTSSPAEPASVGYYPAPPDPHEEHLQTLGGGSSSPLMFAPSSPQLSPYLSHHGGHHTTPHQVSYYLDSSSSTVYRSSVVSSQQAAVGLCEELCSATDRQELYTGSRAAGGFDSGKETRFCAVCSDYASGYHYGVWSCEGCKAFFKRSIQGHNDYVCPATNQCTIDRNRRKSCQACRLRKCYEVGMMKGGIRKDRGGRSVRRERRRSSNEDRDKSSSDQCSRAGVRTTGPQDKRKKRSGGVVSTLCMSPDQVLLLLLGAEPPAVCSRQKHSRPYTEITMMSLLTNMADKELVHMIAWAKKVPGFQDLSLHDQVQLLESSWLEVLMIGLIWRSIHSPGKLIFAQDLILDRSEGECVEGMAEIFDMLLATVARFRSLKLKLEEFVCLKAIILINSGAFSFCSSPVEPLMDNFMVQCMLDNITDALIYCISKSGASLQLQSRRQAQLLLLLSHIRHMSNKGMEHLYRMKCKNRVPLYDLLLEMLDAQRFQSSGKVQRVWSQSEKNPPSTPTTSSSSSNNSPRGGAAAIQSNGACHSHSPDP
smiles,measurement,setting,value
CS(=O)(=O)OCCCCOS(C)(=O)=O,outcome,[1],inactive
same,AC50,[2],23.6 µM (active)
CCCCC(CC)COC(=O)c1ccc(O)cc1 (configuration not stated),outcome,[3],inactive
same,AC50,[4],3.67 µM (active)
same,AC50,[5],0.86 µM (active)
same,AC50,[6],1.91 µM (active)
same,AC50,[7],1.41 µM (active)
same,AC50,[8],2.3 µM (active)
same,AC50,[9],3.59 µM (active)
same,outcome,[10],inactive
same,outcome,[11],inactive
same,outcome,[12],inactive
OCc1cccc(Oc2ccccc2)c1,outcome,AR (gene 367) [13],inactive
CCCCCCCCC=CCCCCCCCC1=NCCN1CCO,outcome,AR (gene 367) [13],inactive
Nc1ccccc1[N+](=O)[O-],outcome,[14],inactive
CCOC(=O)C1OC1c1ccccc1 (configuration not stated),outcome,[14],inactive
same,outcome,[15],inactive
same,outcome,[16],inactive
Nc1ccc2cc(S(=O)(=O)O)cc(O)c2c1N=Nc1ccccc1C(F)(F)F,AC50,[17],51.7 µM (active)
same,outcome,[15],inactive
CCCC(C)=O,outcome,[14],inactive
same,outcome,[15],inactive
same,outcome,[16],inactive
O=Cc1ccccc1S(=O)(=O)O,AC50,[14],1.24 µM (active)
same,outcome,[15],inactive
CCCOCCO,outcome,[14],inactive
same,outcome,[15],inactive
same,outcome,[16],inactive
CC(C)NCC(O)COc1ccc(CC(N)=O)cc1 (configuration not stated),outcome,[17],inactive
same,outcome,[14],inactive
same,outcome,[16],inactive
CCCCCC(C)=O,outcome,[14],inactive
same,outcome,[15],inactive
C=C(C)[C@@H]1CC=C(C)C(=O)C1,outcome,[14],inactive
same,outcome,[15],inactive
c1ccc(Oc2ccccc2)cc1,outcome,[14],inactive
CCCC(=O)OC(C)(C)Cc1ccccc1,outcome,[14],inactive
same,outcome,[15],inactive
same,outcome,[16],inactive
CCC(=O)O[C@@H]1C[C@H]2CC[C@]1(C)C2(C)C,outcome,[14],inactive
CCCCCC(C=O)=Cc1ccccc1,outcome,[17],inactive
same,AC50,[16],80 µM (active)
CS(C)=O,outcome,[14],inactive
same,outcome,[15],inactive
same,outcome,[16],inactive
CCc1ccc(O)cc1,outcome,[17],inactive
same,outcome,[14],inactive
same,outcome,[15],inactive
same,outcome,[16],inactive
same,outcome,AR (gene 367) [18],inactive
COS(=O)(=O)O,outcome,[14],inactive
same,outcome,[15],inactive
same,outcome,[16],inactive
CN1C(=O)c2ccccc2C1=O,outcome,[14],inactive
same,outcome,[15],inactive
same,outcome,[16],inactive
CCC1(C)NC(=O)NC1=O (configuration not stated),outcome,[14],inactive
same,outcome,[15],inactive
CCOc1ccccc1O,outcome,[17],inactive
same,outcome,[14],inactive
same,outcome,[16],inactive
CCCCCCCCCC(=O)OC,outcome,[14],inactive
O=C1OC[C@H](Cc2cccc(O)c2)[C@H]1Cc1cccc(O)c1,outcome,[17],inactive
same,AC50,[15],8.21 µM (active)
C[Si](C)(C)O[Si](C)(C)C,outcome,[14],inactive
same,outcome,[15],inactive
C#CC(C)(O)CC(C)C (configuration not stated),outcome,[14],inactive
same,outcome,[15],inactive
O=P(O)(O)O,outcome,[14],inactive
same,AC50,[15],8.69 µM (active)
same,outcome,[16],inactive
CCOc1ccc(N=Nc2ccc(C=Cc3ccc(N=Nc4ccc(OCC)cc4)cc3S(=O)(=O)O)c(S(=O)(=O)O)c2)cc1,outcome,[17],inactive
same,outcome,[16],inactive
C=CC(=O)OCCCC,outcome,[14],inactive
same,outcome,[15],inactive
OCC(O)c1ccccc1 (configuration not stated),outcome,[14],inactive
same,outcome,[15],inactive
same,outcome,[16],inactive
CN(C)c1cccc(O)c1,AC50,[17],40.6 µM (active)
same,outcome,[15],inactive
CSCCC=O,outcome,[17],inactive
same,AC50,[16],85.8 µM (active)
OCCc1ccccc1,outcome,[14],inactive
same,outcome,[15],inactive
same,outcome,[16],inactive
Oc1ccc2cc(SSc3ccc4cc(O)ccc4c3)ccc2c1,outcome,[17],inactive
same,AC50,[16],87.1 µM (active)
Clc1ccc(C(c2ccccc2Cl)C(Cl)Cl)cc1 (configuration not stated),outcome,[14],inactive
same,outcome,[15],inactive
same,AC50,[16],29.2 µM (active)
Cc1ccc(S(=O)(=O)Oc2ccc(N=Nc3ccc(-c4ccc(N=Nc5c(O)ccc6cc(S(=O)(=O)O)cc(S(=O)(=O)O)c56)c(C)c4)cc3C)cc2)cc1,AC50,[17],17.4 µM (active)
same,AC50,[14],7.03 µM (active)
same,AC50,[15],2.55 µM (active)
same,outcome,[16],inactive
same,AC50,AR (gene 367) [18],5.11 µM (active)
Cc1cc(C)nc(NS(=O)(=O)c2ccc(N)cc2)n1,outcome,[17],inactive
same,outcome,[16],inactive
O=C1OC(=O)c2c(Cl)c(Cl)c(Cl)c(Cl)c21,outcome,[14],inactive
same,outcome,[15],inactive
CC1CC(O)CC(C)(C)C1 (configuration not stated),outcome,[14],inactive
same,outcome,[15],inactive
same,outcome,[16],inactive
CN(C)C(=S)SC(=S)N(C)C,AC50,[16],90.3 µM (active)
CCCCCCCCCCCCN1CCCCCC1=O,outcome,[14],inactive
same,AC50,[16],31.3 µM (active)
CCCCCCCCCCCC(=O)OCC(O)CO (configuration not stated),outcome,[15],inactive
same,AC50,[16],50 µM (active)
CCOC(=O)C(C#N)=C(c1ccccc1)c1ccccc1,outcome,[16],inactive
COC(=O)c1ccc(C)cc1C1=NC(C)(C(C)C)C(=O)N1 (configuration not stated) (tested in a mixture with another compound),outcome,[15],inactive
same,outcome,[16],inactive
CCCCCCCCCCCCCCN(CCO)CCO,AC50,[14],23.7 µM (active)
same,AC50,[15],28.4 µM (active)
same,AC50,[16],7.2 µM (active)
O=[N+]([O-])c1ccc(O)cc1C(F)(F)F,AC50,[14],12.3 µM (active)
same,AC50,[15],12.9 µM (active)
same,AC50,[16],86.6 µM (active)
Cc1ccc(S(N)(=O)=O)cc1,outcome,[15],inactive
